MLL AF4-AF9 inh: MLL-AF4/AF9 protein interaction inhibition. inhibition, % at 10 µM. AlphaScreen, biotin-AF4 peptide binding to FLAG-AF9. 350,000 compounds, 0.47% hits;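 active = every replicate reaching a set inhibition limit, whatever the replicate mean, cut at about 25% in these data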;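 also: 0% = plate neutral control median and 100% = total signal loss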
RAD52 anneal inh: inhibitors of human RAD52 DNA annealing; P43351; recombinant RAD52 DNA annealing, FRET fluorescence; inhibition, % at 18.7 µM; 360,000 compounds, 0.46% hits; AID 651710;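 active = every replicate showing at least 50% inhibition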
Casp6 inh: inhibitors of human caspase-6 | 350,000 compounds, 0.53% hits | P55212 | inhibition, % at 12.5 µM | purified caspase-6, Z-VEID-R110 cleavage fluorescence;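 active = mean inhibition across replicates at least about 35%, with every replicate also reaching that limit, limit read from the data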;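 also: 0% = median of neutral control wells and 100% = no fluorescence left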
NSD2 inh: blocks human histone methyltransferase NSD2; O96028; NSD2 peptide methylation, AlphaScreen, 120 min; inhibition, % at 12.5 µM; 310,000 compounds, 0.54% hits; in the data active = inhibition above about 50%
miR-122 sensor: blocks miR-122 activity in Huh7 sensor cells; Huh7 miR-122 Renilla luciferase sensor, 48 h; neutral wells = 0, positive control = 100; activation (reporter increase), % at 12.5 µM; 340,000 compounds, 0.3% hits; AID 602342;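 active = mean replicate activation score at least 90 and every replicate individually at or above 90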;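 also: higher luciferase means less miR-122 activity so hits act as miR-122 inhibitors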
The depositor's hits bear a star; [ ] = dose if it differs, or a comment. Hits are enriched below; roughly 1.5% of the tested compounds scored in any of these assays.

Results for COc1cccc(CNc2ccc3c(c2)ncn3C(C)C)c1OC ?
MLL AF4-AF9 inh: 48*; RAD52 anneal inh: -6; Casp6 inh: 0; miR-122 sensor: 0

What do the screens show for `O=C(NCc1ccco1)c1ccc(C(=O)NCc2ccco2)cc1`?
MLL AF4-AF9 inh: -2; RAD52 anneal inh: -24; Casp6 inh: 40*; NSD2 inh: -1

Results for COC(=O)c1ccc(NC(=O)c2ccc(NS(=O)(=O)c3cccc4cccnc34)cc2)cc1 ?
NSD2 inh: 0

How did CN(c1ccccc1)S(=O)(=O)c1cccc(C(=O)OCC(=O)Nc2ccc(C(N)=O)cc2)c1 do in these assays?
MLL AF4-AF9 inh: -5; RAD52 anneal inh: -3; Casp6 inh: 40*; NSD2 inh: 6

Results for CCCCC[C@@H](/C=C/C1C(=O)C=C[C@H]1C/C=C\CCCC(=O)O)OC(C)=O (some centres not stated) ?
MLL AF4-AF9 inh: 1; RAD52 anneal inh: -17; Casp6 inh: 48*; miR-122 sensor: -9

How did COC(=O)[C@@H](NC(=O)c1ccc(OC2CCN(Cc3ccccn3)CC2)cc1)C(C)C do in these assays?
NSD2 inh: -3

How did Cc1cc(C(=O)COC(=O)c2cc(Cl)c(O)c(Cl)c2)c(C)n1C do in these assays?
MLL AF4-AF9 inh: -4; RAD52 anneal inh: -5; Casp6 inh: 58*; NSD2 inh: 9; miR-122 sensor: -9

Results for O=C(OCc1ccccc1Cl)c1cccnc1Cl ?
RAD52 anneal inh: -9; Casp6 inh: 0; NSD2 inh: -4; miR-122 sensor: 1

Results for O=S(=O)(NCCc1ccncc1)c1ccc(Br)cc1 ?
NSD2 inh: 0; miR-122 sensor: 192*

How did CCOc1ccc(Nc2ccnc3cc(Cl)ccc23)cc1 do in these assays?
MLL AF4-AF9 inh: 9; RAD52 anneal inh: 2; Casp6 inh: 2; miR-122 sensor: -5

What do the screens show for `Cc1cc2[nH]c3ccccc3c2c(C)n1`?
MLL AF4-AF9 inh: 4; RAD52 anneal inh: -15; Casp6 inh: -2; NSD2 inh: 1

How did O=C(OCc1ccccc1Cl)c1ccccc1C(=O)c1ccccc1 do in these assays?
NSD2 inh: -6; miR-122 sensor: 137*

Results for Nc1c(C(=O)NCC2CCCO2)sc2nc3c(c(-c4ccco4)c12)CC/C3=C\c1ccco1 (configuration not stated) ?
MLL AF4-AF9 inh: 3; RAD52 anneal inh: -75; Casp6 inh: 42*; NSD2 inh: 12; miR-122 sensor: -10

What do the screens show for `Cc1noc(C)c1S(=O)(=O)Nc1ccc2c(c1)C(=O)N([C@H](C)CO)C[C@@H](C)[C@@H](CN(C)C(=O)Cc1ccccc1)OCCCC[C@H](C)O2`?
MLL AF4-AF9 inh: -1; RAD52 anneal inh: 4; Casp6 inh: 1; miR-122 sensor: 4[16.7 µM]

Results for C=CCN(CC=C)Cc1cc(=O)n2c(-c3ccccc3)csc2n1 ?
MLL AF4-AF9 inh: 49*; RAD52 anneal inh: -36; Casp6 inh: 3; NSD2 inh: 6

How did CCCCC(=O)NC(c1ccc(N(CC)CC)cc1)c1ccc2cccnc2c1O (configuration not stated) do in these assays?
MLL AF4-AF9 inh: 20; RAD52 anneal inh: -5; Casp6 inh: 4; NSD2 inh: 1

What do the screens show for `COc1ccc(NC(=O)COC(=O)CCNC(=O)c2ccccc2)cc1OC`?
NSD2 inh: 4

Results for COc1ccccc1NC(=O)N1CCCCN2[C@H](CO)[C@@H](c3ccc(C#CC4CC4)cc3)[C@H]2C1 ?
MLL AF4-AF9 inh: 25*; RAD52 anneal inh: 48; Casp6 inh: 2

How did Cc1cc(C)c(NC(=O)COC(=O)c2cccc3c2C(=O)c2ccccc2C3=O)c(C)c1 do in these assays?
NSD2 inh: 1

Results for CCn1cc(CNC(=S)Nc2cccc3ccccc23)cn1 ?
MLL AF4-AF9 inh: 2; RAD52 anneal inh: -17; Casp6 inh: 53*; NSD2 inh: 0
